The list is not random: actives were taken first. Their share in the collection is about 1.2%.
RGS8-Gao reg – RGS8-Galphao binding modulators, primary screen, biochemical, multiplexed bead flow cytometry; 0.34% of 220,000 active; actives lie on both sides; response (percent of control binding), % at 10 µM; in the data active means response below about 60% or above about 140%; inactive means in between;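 further: Galphao activated as the GDP aluminium fluoride complex binding bead-coupled RGS8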
Target sequence (P09471 whole entry, looked up): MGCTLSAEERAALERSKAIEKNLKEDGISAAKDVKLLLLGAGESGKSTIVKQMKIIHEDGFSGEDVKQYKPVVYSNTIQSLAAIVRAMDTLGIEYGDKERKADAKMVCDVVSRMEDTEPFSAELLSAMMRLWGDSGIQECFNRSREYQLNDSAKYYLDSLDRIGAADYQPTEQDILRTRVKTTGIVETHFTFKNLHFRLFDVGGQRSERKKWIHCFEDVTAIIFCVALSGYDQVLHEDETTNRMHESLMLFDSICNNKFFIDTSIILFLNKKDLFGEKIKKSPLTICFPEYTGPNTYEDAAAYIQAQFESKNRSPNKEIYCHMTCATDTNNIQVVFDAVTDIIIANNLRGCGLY
GSH bead fluor – compound fluorescence on glutathione beads, profiling panel, artefact control, biophysical, 488/530 nm, flow cytometry; GSH beads flow cytometry, compound fluorescence 488/530 nm; stronger effect = higher value; AID 1776, 2009; 0.25% of 190,000 active; fluorescence (KMESF) at 10 µM; in the data active means fluorescence above about 89;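 further: glutathione beads carrying GST-tagged Bcl family fusion proteins plus one bare bead set; values are compound well signal with DMSO vehicle wells as background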
RGS7-Gao reg – RGS7-Galphao binding modulators, primary screen, biochemical, multiplexed bead flow cytometry | 0.35% of 220,000 active | AID 1439, 2008 | actives lie on both sides | binding response (% of control), % at 10 µM | Guanine nucleotide-binding protein G(o) subunit alpha (Homo sapiens), P09471; in the data active means binding response below about 49% or above about 150%; inconclusive means no clear call, values can overlap the other calls; inactive means in between;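 further: fluorescent Galphao held in activated GDP-AlF4 state binding bead-coupled RGS7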
Avidin fluor – green autofluorescence of compounds with avidin beads – biophysical, 488/530 nm, flow cytometry, artefact control, profiling panel; compound fluorescence 488/530 nm; stronger effect = higher value; fluorescence (KMESF) at 10 µM; 0.38% of 220,000 active; AID 1775, 2009; in the data active means fluorescence above about 47
RGS4-Gao reg – modulators of RGS4 binding to Galphao, primary screen, biochemical, multiplexed bead flow cytometry. binding response (% of control), % at 10 µM. Guanine nucleotide-binding protein G(o) subunit alpha (Homo sapiens), P09471. 0.33% of 220,000 active. actives lie on both sides; in the data active means binding response below about 49% or above about 150%; inactive means in between;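 further: fluorescent Galphao activated with aluminum fluoride binding bead-coupled RGS4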
RGS16-Gao HTS – modulators of RGS16 binding to Galphao, primary screen, biochemical, human proteins, multiplexed bead flow cytometry. bead-based flow cytometry RGS16-Galphao binding, fluorescence; actives lie on both sides. binding response (% of control), % at 10 µM. 0.38% of 220,000 active. AID 1441, 2008;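 further: Galphao activated by GDP with aluminum fluoride before binding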
RGS4-Gao HTS – modulators of RGS–Galpha-o binding, primary screen, biochemical, multiplexed beads, flow cytometry, RGS4/7/8/16/19; shares compounds with RGS16-Gao HTS; multiplexed bead flow cytometry; RGS4–Galpha-o binding response, % at 10 µM; 99% of 1,600 active; AID 1504, 2009;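 further: fluorescently labeled Galpha-o bound to GDP with aluminium fluoride binding biotinylated RGS beads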
Biotin-avidin – disruption of biotin probe capture by avidin, counter-screen for RGS protein interaction modulators, biochemical, flow cytometry, bead-based; streptavidin beads, fluorescein-biotin binding; inhibition, % at 10 µM; shares compounds with RGS16-Gao HTS; 1,700 tested, under 10 active; AID 1783, 2009;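 active means inhibition above 50%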;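 further: median green fluorescence of gated singlet beads compared with DMSO control wells; 0% = DMSO wells and 100% = complete loss of bead fluorescence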
RGS8-Gao confirm – RGS8-Galphao binding modulators, confirmation, biochemical, multiplexed bead flow cytometry, single concentration | shares compounds with RGS16-Gao HTS | bead-based flow cytometry RGS8-Galphao binding, fluorescence; actives lie on both sides | binding response (% of control), % at 10 µM | 3% of 1,700 active; in the data active means binding response below about 72% or above about 130%; inactive means in between;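 further: Galphao activated as GDP AlF4 complex before binding bead RGS8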
RGS7-Gao single – RGS7-Galphao binding modulators, confirmation, biochemical, multiplexed bead flow cytometry, single concentration. AID 1837, 2009. 7.8% of 1,700 active. shares compounds with RGS16-Gao HTS. bead-based flow cytometry RGS7-Galphao binding; actives lie on both sides. response (percent of control binding), % at 10 µM; in the data active means response below about 75% or above about 130%; inactive means in between;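 further: fluorescent Galphao activated with GDP and aluminum fluoride binding bead-coupled RGS7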
RGS16-Gao conf – modulators of RGS16-Galphao protein binding, confirmation, biochemical, single concentration, multiplexed bead flow cytometry; shares compounds with RGS16-Gao HTS; 4% of 1,700 active; response (% of control binding), % at 10 µM; bead-based flow cytometry; actives lie on both sides; in the data active means response below about 74% or above about 130%; inactive means in between;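 further: Galphao activated as the GDP aluminium fluoride complex binding bead-coupled RGS16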
RGS4-Gao confirm – modulators of RGS4-Galphao protein binding, confirmation, biochemical, single concentration, multiplexed bead flow cytometry; shares compounds with RGS16-Gao HTS; actives lie on both sides; binding response (% of control), % at 10 µM; 4% of 1,700 active; AID 1840, 2009; in the data active means binding response below about 74% or above about 130%; inactive means in between
RGS19-Gao single – regulators of RGS19-Galphao binding, confirmation, biochemical, single point, multiplexed bead flow cytometry. shares compounds with RGS16-Gao HTS. bead-based flow cytometry RGS19-Galphao binding; actives lie on both sides. response (percent of control binding), % at 10 µM. 5% of 1,700 active; in the data active means response below about 50% or above about 160%; inactive means in between;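 further: 100% = no compound control and 0% = blank background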
Target sequence (P09471 whole entry, looked up): as above
Target sequence (P49795 whole entry, looked up): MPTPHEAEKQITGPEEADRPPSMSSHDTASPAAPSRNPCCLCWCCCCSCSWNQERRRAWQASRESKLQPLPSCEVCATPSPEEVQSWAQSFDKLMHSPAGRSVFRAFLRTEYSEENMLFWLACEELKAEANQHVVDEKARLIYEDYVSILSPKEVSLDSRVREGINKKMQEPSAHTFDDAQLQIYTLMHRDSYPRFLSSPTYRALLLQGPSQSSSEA
* marks the source's active call; other numbers are inactive results; u = inconclusive; x = no result shown; [ ] = another dose, or the depositor's remark. Unless noted, how the calls were made is not given here.

SMILES | RGS8-Gao reg | GSH bead fluor | RGS7-Gao reg | Avidin fluor | RGS4-Gao reg | RGS16-Gao HTS | Biotin-avidin | RGS8-Gao confirm | RGS7-Gao single | RGS16-Gao conf | RGS4-Gao confirm | RGS19-Gao single | others
CC(C)(C)C(=O)Nc1ccccc1C(=O)OCC(=O)c1ccc2c(c1)OCCO2 | 99 | 10 | 99 | 3 | 99 | 94 | x | x | x | x | x | x
CN(C)CCNC(=O)c1ccc2c(c1)N(Cc1ccc(F)cc1)CCS2 | 60* | 23 | 62 | 0 | 44* | 7 | 1 | 101 | 96 | 98 | 101 | 86
CCOC(CCc1c(C)nc(NC(C)=O)[nH]c1=O)OCC | 98 | x | u | 6 | 102 | 103 | x | x | x | x | x | x
Oc1[nH]c2ccccc2c1N=Nc1ccccc1 | 101 | x | u | 9 | 100 | 104 | x | x | x | x | x | x
N=C1c2ccccc2CN1NC(=O)c1cccc(S(=O)(=O)N2CCOCC2)c1 | 126 | 12 | 114 | 10 | 116 | 236*[activator] | 2 | 108 | 165*[activator] | 126*[activator] | 127*[activator] | 324*[activator] | RGS4-Gao HTS=116*
C=CCn1c(C(CCC(C)C)CC(C)(C)O)n[nH]c1=S (stereo unspecified) | 103 | 28 | 111 | 6 | 102 | 94 | x | x | x | x | x | x
O=C(c1ccc(S(=O)(=O)c2ccc(Cl)cc2)cc1)N1CCOCC1 | 106 | 24 | 104 | 11 | 102 | 106 | x | x | x | x | x | x
CCOC(=O)N1CCC(N2C(=O)c3ccccc3C2Nc2ccc(S(=O)(=O)N3CCCCC3)cc2)CC1 (stereo unspecified) | 99 | 12 | 107 | 9 | 102 | 100 | x | x | x | x | x | x
Cc1ccc(N(C(=O)Nc2ccccc2)C2=NCCC2)cc1 | 72 | x | u | 1 | 44* | 54 | -1 | 98 | 47* | 80 | 57* | 84
Cc1ccc(OCCN2C(=O)c3ccccc3C2=O)c(C)c1 | 100 | 51 | 92 | 9 | 90 | 89 | x | x | x | x | x | x
O=C(Nc1ccccn1)C(=O)Nc1ccccn1 | 103 | x | u | 3 | 106 | 102 | x | x | x | x | x | x
NCCCC(=O)O | 105 | 20 | 103 | 7 | 103 | 116 | x | x | x | x | x | x
CC1(C)CC(NC(=O)c2ccccc2C(=O)NC2CC(C)(C)NC(C)(C)C2)CC(C)(C)N1 | 101 | 12 | 96 | 9 | 99 | 99 | x | x | x | x | x | x
CC(C)S(=O)(=O)C/C(N)=N/OC(=O)c1cc(Cl)cc(Cl)c1 | 100 | x | u | 8 | 101 | 101 | x | x | x | x | x | x
Cc1cnc(NC(=O)c2sc(Nc3ccccc3)nc2N)o1 | 100 | x | u | 8 | 102 | 104 | x | x | x | x | x | x
CCCCn1c(-c2csc(C(C)C)c2)n[nH]c1=S | 76 | 5 | 100 | 2 | 99 | 38 | -1 | 102 | 109 | 104 | 102 | 101
CCN(CC)S(=O)(=O)c1ccc(NC(=O)C(OC)c2ccccc2)cc1 (stereo unspecified) | x | 37 | x | x | x | x | -1 | 100 | 93 | 99 | 99 | 97
CCC(=O)NC1=C(Cl)C(=O)C(NC(=O)CC)=C(Cl)C1=O | 53* | x | u | 3 | 73 | 8.6* | -2 | 35* | 54* | -3.1* | 77 | -6.5* | RGS4-Gao HTS=73*
COc1cc(N(C(=O)Cc2cccs2)C(C(=O)NC2CCCCC2)c2cccc(OC)c2OC)ccc1-n1cnnn1 (stereo unspecified) | 82 | 10 | 88 | 6 | 92 | 24* | 0 | 101 | 105 | 100 | 101 | 98 | RGS4-Gao HTS=92*
O=C(CSc1ccsc1[N+](=O)[O-])N1CCN(c2ccccn2)CC1 | 114 | 11 | 105 | 17 | 100 | 168 | x | x | x | x | x | x
COC(=O)C1(Cc2ccc(O)c(CC3OC3(C)C)c2)OC(=O)C(O)=C1c1ccc(O)cc1 (stereo unspecified) | 97 | x | u | 6 | 98 | 96 | x | x | x | x | x | x
COc1nc(N)c(S(=O)(=O)c2ccccc2)cc1C#N | 145*[activator] | 49 | 117 | 8 | 124 | 407 | -1 | 103 | 98 | 108 | 100 | 118 | RGS4-Gao HTS=124*
Cc1[nH]c2ccccc2c1C(=O)NS(=O)(=O)Nc1ccc(F)cc1 | 99 | 15 | 100 | 9 | 94 | 98 | x | x | x | x | x | x
C(=N\Nc1ccc2ccccc2n1)/c1ccc2c(c1)OCCO2 | 140*[activator] | 13 | 111 | 10 | 111 | 249 | 0 | 101 | 102 | 101 | 99 | 104 | RGS4-Gao HTS=111*
CCOC(=O)c1cccc(-n2c(-c3ccc(OC)cc3)nc3nc4ccccc4nc32)c1 | 98 | 15 | 179*[activator] | 124* | 108 | 101 | 0 | 96 | 103 | 100 | 101 | 90 | RGS4-Gao HTS=108*
O=C1N=C(C=c2ccc(=Cc3[nH]c(=O)[nH]c3O)cc2)C(=O)N1 | 98 | x | u | 7 | 97 | 99 | x | x | x | x | x | x
N#CC1=C(N)OC2=C(CC/C2=C\c2ccccc2Cl)C1c1ccccc1Cl (stereo unspecified) | 100 | 10 | 101 | 11 | 104 | 103 | x | x | x | x | x | x

High-throughput results from PubChem.
